PubChem BioAssay (NCI)
Compounds without any hit were thinned out: in the full panel of roughly 83,000, 20% have a hit.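 48-hour exposure, single concentration, 96-well plates; percent growth endpoint where 0 means no net growth. Active: below 10.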 A number with no mark means an inactive call. The source made the active and inactive calls.

Experiments:
Experiment in all cases: NCI-60 one-dose screen, 48 h (100 = growth as untreated, 0 = no growth, -100 = all killed)
Conditions in all cases: 10 µM unless noted
HCT-15 colon = system: HCT-15 colon
HT29 colon = system: HT29 colon
SNB-75 CNS = system: SNB-75 CNS
SNB-19 CNS = system: SNB-19 CNS
U251 CNS = system: U251 CNS
PC-3 prostate = system: PC-3 prostate
SK-MEL-5 melanoma = system: SK-MEL-5 melanoma
UACC-62 melanoma = system: UACC-62 melanoma
LOX IMVI melanoma = system: LOX IMVI melanoma
SK-MEL-28 melanoma = system: SK-MEL-28 melanoma

Row | SMILES | growth (HCT-15 colon) | growth (HT29 colon) | growth (SNB-75 CNS) | growth (SNB-19 CNS) | growth (U251 CNS) | growth (PC-3 prostate) | growth (SK-MEL-5 melanoma) | growth (UACC-62 melanoma) | growth (LOX IMVI melanoma) | growth (SK-MEL-28 melanoma)
1 | C[C@@H]1C[C@H](N)C[C@H](c2ccncc2NC(=O)c2ccc(F)c(-c3c(F)cccc3F)n2)C1 | 52.4% | 10.9% | 40.5% | 69.3% | 42.6% | 24.2% | -59.8% (active) | 25.3% | 33.1% | 12.2%
2 | CCCc1n(Cc2ccc3ccccc3c2)c2ccccc2[n+]1Cc1ccc2ccccc2c1 | 4.29% (active) | -72.2% (active) | -18.2% (active) | -76% (active) | -92.6% (active) | -22.8% (active) | -97.3% (active) | -89.2% (active) | -90.5% (active) | -53.6% (active)
3 | Cc1ccc(NC(=O)c2[nH]c(SCCN(C)C)nc2-c2ccc(F)cc2)cc1Nc1ccc2ncn(C)c(=O)c2c1 | 65.4% | 21.4% | 66% | 92.4% | 66.6% | 88.5% | 30.8% | 12.5% | 28% | 16.5%
4 | NNC(=O)Cc1ccccc1 | 82.7% | 101% | 77.8% | 93.1% | 91.8% | 56.9% | 96.9% | 45.8% | 50.7% | 108%
5 | Cn1nc(C(F)(F)F)cc1-c1cc(Cl)c(OCc2ccc(Cl)cc2)c(-c2ccc(Cl)c(C(F)(F)F)c2)c1O | 6.63% (active) | 5.38% (active) | -8.74% (active) | 17.4% | 8.94% (active) | 7.86% (active) | -53.3% (active) | 4.43% (active) | 12.4% | 13.7%
6 | Cc1nc2c(-c3cnc(N)nc3)nc(N3CCOCC3)nc2n1C(C)C | 10.7% | 3.37% (active) | -38.8% (active) | 10.6% | 4.62% (active) | 14.4% | -21.2% (active) | -39.9% (active) | -1.69% (active) | -10.1% (active)
7 | COc1cc(C2CC(c3cccc(Nc4ccnc5cc(Cl)ccc45)c3)=NN2c2ccc(Cl)cc2)cc(OC)c1OC (stereo not given) | 54.2% | 76% | 62.4% | 85.9% | 75.2% | 51% | 34.2% | 9.05% (active) | 43.5% | 51.4%
8 | CCCCNCCC(O)c1cc2ccc(C(F)(F)F)cc2c2cc(C(F)(F)F)ccc12 (stereo not given) | -65.2% (active) | -84.8% (active) | -90.5% (active) | -76.6% (active) | -93.7% (active) | -85.2% (active) | -87.6% (active) | -84.3% (active) | -71.2% (active) | -87.7% (active)
9 | O=C1c2ccccc2C2N1CCC1CCc3ccccc3N12 (stereo not given) | 94.5% | 100% | 94.3% | 96.2% | 89.7% | 76.3% | 98% | 82.2% | 100% | 109%
10 | Cc1ccc(N=CNN=C(N)N)cc1 | 100% | 105% | 96.8% | 105% | 97.2% | 107% | 105% | 89.8% | 113% | 106%
11 | O=C(O)Cn1ccc2ccccc21 | 111% | 106% | 91.1% | 98.9% | 108% | 101% | 98.7% | 104% | 91.8% | 134%
12 | CC(C)COC(=O)NC(C)(C)C | 98% | 93% | 86.7% | 111% | 107% | 102% | 109% | 107% | 103% | 113%
13 | CCOCC(O)(c1ccc(Cl)cc1)c1ccc(Cl)cc1 | 88.6% | 81.4% | 103% | 106% | 95.9% | 88.8% | 96.1% | 87% | 94.8% | 108%
14 | Cc1ccc2nc(CN(CCN(Cc3nc4ccc(C)cc4[nH]3)Cc3nc4ccc(C)cc4[nH]3)Cc3nc4ccc(C)cc4[nH]3)[nH]c2c1 | -94.3% (active) | -98.2% (active) | -100% (active) | -100% (active) | -94.1% (active) | -83.4% (active) | -100% (active) | -85.3% (active) | -90.8% (active) | -94.8% (active)
15 | CCCCn1cnc(-c2cc(-c3ccccc3)cc(C(F)(F)F)c2)n1 | 104% | 101% | 98.9% | 98.6% | 97.7% | 82.7% | 101% | 90.3% | 105% | 109%
16 | Cc1cc2nc3c(=O)[nH]c(=O)nc-3n(CC=O)c2cc1C | 106% | 102% | 89.3% | 99.8% | 103% | 122% | 98.6% | 92.2% | 101% | 117%
17 | COc1cc(OC)cc(-c2n/c(=C\c3c(O)[nH]c4ccc(Cl)cc34)cc3c2=Nc2ccccc2-3)c1 | 84.2% | 15.6% | 93.7% | 79.5% | 17.6% | 69.3% | 92.9% | 104% | 18.8% | 109%
18 | COc1ccc(C2=CC(c3ccc(OC)cc3Br)N3C=CSC3=N2)cc1 (stereo not given) | 27.5% | -6.33% (active) | 63.7% | 62.3% | 37.2% | 50.4% | 78.7% | 71.2% | 16.6% | 84%
19 | CCN(CC)Cc1cc(Nc2nc(NC3CCC(N(C)C)CC3)c3ccccc3n2)ccc1OC (stereo not given) | 94.7% | 14.2% | 72.3% | 89.4% | 50.5% | 62.6% | 45.7% | 98.4% | 33.7% | 20.6%
20 | CCOP(=O)(O)OP(=O)(O)OCC | 98.5% | 102% | 81.3% | 106% | 105% | 104% | 113% | 106% | 92.7% | 108%
